Laboratory results published in the supplement of paper PMC8975748.
Counter-ions that a name gives are not always drawn.

Each compound was assayed on Saccharomyces cerevisiae BY4741 SeMeCo community (assay: z-score of prototroph abundance vs DMSO median; higher = larger share of this subpopulation than in DMSO controls). Details: 10 µM; 24 h; SM minimal medium; subpopulation (auxotrophy): Prototroph.
Method: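 Fluorescent four-plasmid SeMeCo (self-establishing metabolically cooperating S. cerevisiae BY4741 community; plasmids pH-mRuby2, pL-mWasabi, pU-eCFP, pM-TagRFP657) was grown 24 h in minimal SM medium with each Selleck FDA-approved drug at 10 µM in 384-well plates. Cells were fixed and imaged by high-content confocal microscopy. For each auxotrophic subpopulation (and the prototroph), a z-score gives the deviation from the DMSO vehicle-control population median.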

SMILES	z-score of prototroph abundance
C=CCN1CCCC1CNC(=O)c1cc2nn[nH]c2cc1OC (stereo not given) [Alizapride HCl]	-0.2
CN(C)[C@@H](CCOc1cccc2ccccc12)c1ccccc1 [Dapoxetine HCl]	0.05
CCC(C)C1OC2(CCC1C)CC1CC(CC=C(C)C(OC3CC(OC)C(OC4CC(OC)C(O)C(C)O4)C(C)O3)C(C)C=CC=C3COC4C(O)C(C)=CC(C(=O)O1)C34O)O2 (stereo not given) [Ivermectin]	-1.61
Cc1ccc2c(Cl)cc(Cl)c(O)c2n1 [Chlorquinaldol]	-18.8
C[C@@H]1O[C@@H]1P(=O)(O)O [Fosfomycin Disodium]	0.42
C[C@]12CC[C@@H]3c4ccc(O)cc4CC[C@H]3[C@@H]1CCC2=O [Estrone]	0.49
CCCCCCCN(CC)CCCC(O)c1ccc(NS(C)(=O)=O)cc1 (stereo not given) [Ibutilide Fumarate]	0.2
Nc1ccc(S(=O)(=O)NC(=O)c2ccccc2)cc1 [Sulfabenzamide]	0.8
Cc1ncc([N+](=O)[O-])n1C [Dimetridazole]	0.38
CN(C/C=C/C#CC(C)(C)C)Cc1cccc2ccccc12 [Terbinafine HCl]	-0.62
C[C@]1(COc2ccc(N3CCC(Oc4ccc(OC(F)(F)F)cc4)CC3)cc2)Cn2cc([N+](=O)[O-])nc2O1 [Delamanid]	-0.2
C[C@]12CC[C@@H]3c4ccc(O)cc4CC[C@H]3[C@@H]1C[C@@H](O)[C@@H]2O [Estriol]	0.65
CCCNCC(O)COc1ccccc1C(=O)CCc1ccccc1 (stereo not given) [Propafenone HCl]	0.15
COc1ccc2cc(CCC(C)=O)ccc2c1 [Nabumetone]	1
O=C(O)c1ccccc1C(=O)Nc1ccc(S(=O)(=O)Nc2nccs2)cc1 [Phthalylsulfathiazole]	-0.99
CCOc1ccc(NC(C)=O)cc1 [Phenacetin]	-0.61
N[C@H]1CONC1=O [L-Cycloserine]	-1.74
CO/N=C(/C(=O)N[C@@H]1C(=O)N2C(C(=O)OCOC(=O)C(C)(C)C)=C(C)CS[C@H]12)c1csc(N)n1 [Cefetamet pivoxil hydrochloride]	-1.5
Cc1c(OCC(F)(F)F)ccnc1C[S@@+]([O-])c1nc2ccccc2[nH]1 [Dexlansoprazole]	0.34
O=C(CCCN1CCN(c2ccccn2)CC1)c1ccc(F)cc1 [Azaperone]	-0.1

SMILES	z-score of prototroph abundance
CC[C@H](C)C(=O)O[C@H]1C[C@H](O)C=C2C=C[C@H](C)[C@H](CC[C@@H](O)C[C@@H](O)CC(=O)O)[C@H]21 [Pravastatin sodium]	-0.86
N[C@@H]1CCCCN(c2c(F)cc3c(=O)c(C(=O)O)cn(C4CC4)c3c2Cl)C1 [Besifloxacin HCl]	-0.33
CC(=O)OCC1=C(C(=O)O)N2C(=O)[C@@H](NC(=O)CSc3ccncc3)[C@H]2SC1 [Cephapirin Benzathine]	-0.46
NC12CC3CC(CC(C3)C1)C2 [Amantadine]	0
C[C@@H]1CN(c2c(F)c(N)c3c(=O)c(C(=O)O)cn(C4CC4)c3c2F)C[C@H](C)N1 [Sparfloxacin]	0.52
O=C(O)c1cc(O)c2c(c1)[C@H]([C@H]1c3cc(C(=O)O)cc(O)c3C(=O)c3c(O[C@@H]4O[C@H](CO)[C@@H](O)[C@H](O)[C@H]4O)cccc31)c1cccc(O[C@@H]3O[C@H](CO)[C@@H](O)[C@H](O)[C@H]3O)c1C2=O [Sennoside A]	0.91
C[C@H]1O[C@@H](O[C@H]2[C@@H](O)C[C@H](O[C@H]3[C@@H](O)C[C@H](O[C@H]4CC[C@@]5(C)[C@H](CC[C@@H]6[C@@H]5C[C@@H](O)[C@]5(C)[C@@H](C7=CC(=O)OC7)CC[C@]65O)C4)O[C@@H]3C)O[C@@H]2C)C[C@H](O)[C@@H]1O [Digoxin]	0.39
CCCc1nc(C)c2c(=O)nc(-c3cc(S(=O)(=O)N4CCN(CC)CC4)ccc3OCC)[nH]n12 [Vardenafil HCl Trihydrate]	-0.75
Nc1nc(O)c2ncn(CCC(CO)CO)c2n1 [Penciclovir]	-0.05
c1cnc2cc3c(cc2n1)[C@@H]1CNC[C@H]3C1 [Varenicline Tartrate]	0.71
COC(=O)C1=C(C)NC(C)=C(C(=O)OC(C)(C)CN(C)CCC(c2ccccc2)c2ccccc2)C1c1cccc([N+](=O)[O-])c1 (stereo not given) [Lercanidipine]	-0.62
COc1cc2c(cc1OC)C(=O)C(CC1CCN(Cc3ccccc3)CC1)C2 (stereo not given) [Donepezil HCl]	0.26
COc1ccc(C[C@H](N)C(=O)N[C@H]2[C@@H](O)[C@H](n3cnc4c(N(C)C)ncnc43)O[C@@H]2CO)cc1 [Puromycin 2HCl]	-0.54
CC1=Nc2ccc(Cl)cc2S(=O)(=O)N1 [Diazoxide]	0.72
NC(=O)c1cn(Cc2c(F)cccc2F)nn1 [Rufinamide]	-0.37
CN[C@@H]1[C@@H](O)[C@@H](O[C@@H]2[C@@H](O)[C@H](O[C@H]3OC(CN)=CC[C@H]3N)[C@@H](N)C[C@H]2N)OC[C@]1(C)O [Sisomicin sulfate]	-0.71
CC1CCc2cc(F)cc3c(=O)c(C(=O)O)cn1c23 (stereo not given) [Flumequine]	1.18
CC1(C)S[C@@H]2[C@H](NC(=O)Cc3ccccc3)C(=O)N2[C@H]1C(=O)O [Benzylpenicillin potassium]	-0.27
Cc1c(Cl)cccc1Nc1ccccc1C(=O)O [Tolfenamic Acid]	1.21
Cc1onc(-c2ccccc2Cl)c1C(=O)N[C@@H]1C(=O)N2[C@@H]1SC(C)(C)[C@@H]2C(=O)O [Cloxacillin Sodium]	-1.62
